Most compounds without a hit are left out; they make up all but 2.3% or so of the library.
CHO-K1 Ca antag: counter-screen for M1 antagonists: effect in parental CHO-K1 cells. inhibition, % at 3 µM. ATP-induced calcium, Fluo-8 fluorescence. AID 602250. hit rate 0.6% among 360,000;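 active means inhibition above a per-plate cutoff, the plate's mean sample inhibition plus 3 SD, cut at about 24% in these data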
M1 ag parental: M1 agonist counterscreen hit in parental CHO-K1 cells; Fluo-8 calcium fluorescence; scaled to maximal ATP response, vehicle zero; activation, % at 3 µM; hit rate 0.48% among 360,000; AID 602248; in the data active means activation above about 15%;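 further: untransfected CHO-K1 host cells lacking M1 receptor as counterscreen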
M1 PAM: potentiates human M1 receptor response to acetylcholine; P11229; CHO-K1 hM1, Fluo-8 calcium fluorescence, ACh EC20; 0% = ACh EC20, 100% = maximal ACh; activation, % at 3 µM; hit rate 0.088% among 360,000; in the data active means activation above about 19%, passing the limit was not always enough
Target sequence (P11229 whole entry, looked up): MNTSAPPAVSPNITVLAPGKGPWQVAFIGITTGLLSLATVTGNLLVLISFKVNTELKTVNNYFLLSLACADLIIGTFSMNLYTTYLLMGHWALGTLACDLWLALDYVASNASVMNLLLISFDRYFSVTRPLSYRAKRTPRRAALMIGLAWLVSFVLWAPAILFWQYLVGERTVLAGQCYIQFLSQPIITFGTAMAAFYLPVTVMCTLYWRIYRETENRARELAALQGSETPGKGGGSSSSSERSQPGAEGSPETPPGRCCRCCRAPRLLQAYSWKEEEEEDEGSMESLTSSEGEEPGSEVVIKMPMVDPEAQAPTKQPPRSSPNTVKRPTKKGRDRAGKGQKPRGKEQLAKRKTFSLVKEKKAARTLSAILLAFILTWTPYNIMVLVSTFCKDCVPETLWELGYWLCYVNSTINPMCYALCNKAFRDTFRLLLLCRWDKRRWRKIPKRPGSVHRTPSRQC
CHO-K1 Ca PAM: M1 PAM counterscreen hit in parental CHO-K1 cells. ATP EC20, Fluo-8 calcium fluorescence; 0% at ATP EC20, 100% at ATP max. activation, % at 3 µM. hit rate 0.02% among 360,000. AID 602247;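 active means activation above the run cutoff, the mean activation of all test compounds plus 3 SD, cut at about 40% in these data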;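 further: peak over basal fluorescence ratio in a 140 s read after ATP addition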
CHRM1 agonist: human M1 muscarinic receptor agonism. P11229. CHO-K1 hM1, Fluo-8 calcium fluorescence, agonist mode; 0% DMSO, 100% acetylcholine EC100. activation, % at 3 µM. hit rate 0.33% among 360,000. AID 588814;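 active means activation above the run's mean compound activation plus 3 SD, cut at about 16% in these data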;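 further: peak over basal fluorescence ratio within a 140 s kinetic read after compound addition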
CHRM1 antagonist: blocks human M1 muscarinic receptor | P11229 | AID 588852 | hit rate 1.3% among 360,000 | inhibition, % at 3 µM | CHO-K1 hM1, Fluo-8 calcium fluorescence, ACh EC80 antagonist;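 active means percent inhibition above its own plate's cutoff, namely the mean of that plate's compound wells plus 3 SD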;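 further: peak over basal fluorescence ratio during 140 s after agonist addition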
Each line names hits and unclear results; the compound was inactive in the other large screens.

CCOC(=O)C1=C[C@@H](C2CCCCC2)N(S(=O)(=O)c2ccc([N+](=O)[O-])cc2)[C@H]1c1ccccc1	CHO-K1 Ca antag 27
COc1cccc(CN(C)C(=O)c2cccc(S(=O)(=O)NCc3ccccc3)c2)c1OC	none
CC1CC(C)CN(C(=O)c2ccc(Br)c(S(=O)(=O)N3CCOCC3)c2)C1 (configuration not stated)	none
CN(/N=C/c1cc([N+](=O)[O-])ccc1O)c1ccccc1	none
O=C(NCc1cccnc1)C1CCN(S(=O)(=O)c2cc([N+](=O)[O-])ccc2Cl)CC1	none
Cc1ccccc1OCC(=O)OC1CCN(C)CC1	CHRM1 antagonist 32.0
O=C(Nc1ccc(Cl)cc1Cl)c1ccc2ncsc2c1	M1 ag parental 21
CN(CC(O)COc1ccc(OCC(O)CN(C)C2CCCCC2)cc1)C1CCCCC1 (configuration not stated)	none
CC(OC(=O)c1cc(Br)ccc1O)C(=O)Nc1ccc(S(=O)(=O)N2CCCC2)cc1 (configuration not stated)	none
O=C(Nc1ccc(OC(F)(F)F)cc1)C1CCCN(C(=O)c2ccc(Cl)cc2)C1 (configuration not stated)	M1 ag parental 20.0
Cc1cc(C)cc(C(=O)N2CCCCCC2)c1	none
COc1ccc2c(c1OC)C(=O)N1c3ccccc3C(=O)N(c3ccccc3)C21 (configuration not stated)	CHRM1 antagonist 32.3
O=C(CSc1nnc2n1CCCN2)c1ccc(Cl)cc1	none
O=c1[nH]c2ccc(S(=O)(=O)N3CCC(Cc4ccccc4)CC3)cc2o1	CHO-K1 Ca antag 23.9
CC1CN(c2nc3c(c(=O)n(Cc4ccc(Cl)cc4)c(=O)n3C)n2C)CC(C)O1 (configuration not stated)	CHO-K1 Ca antag 28
COC(=O)C1CCN(C2CN(Cc3ccc(C)cc3)S(=O)(=O)C2)CC1 (configuration not stated)	none
O=[N+]([O-])c1ccc(/C=C/C2=NN(c3ccccc3)C(c3ccco3)C2)cc1 (configuration not stated)	CHO-K1 Ca antag 33, M1 ag parental 20, CHRM1 agonist 19, CHRM1 antagonist 25
COc1ccccc1-n1c(SCC(=O)NCC2CCCO2)nc2c([nH]c3ccccc32)c1=O (configuration not stated)	none
CC1CCN(S(=O)(=O)CCNC(=O)c2ccc3c(c2)OCO3)CC1	none
CC(=O)N1CCCc2cc(S(=O)(=O)N3CCCC(C(=O)N4CCN(c5cc(C)ccc5C)CC4)C3)ccc21 (configuration not stated)	CHRM1 antagonist 41
CCN(CC1CCCN(CCc2cccc(F)c2)C1)C(=O)c1cc(C)oc1C (configuration not stated)	CHRM1 antagonist 42.9
Cc1ccc2nc(NC(=O)CC3Oc4ccccc4NC3=O)sc2c1 (configuration not stated)	none
CCn1nc(C)c(CNC(=O)Nc2ccc3c(c2)OCO3)c1C	none
O=C(NCCCN1CCCC1=O)c1cc(S(=O)(=O)N2CCOCC2)ccc1Cl	none
C1=C(CCNc2ncnc3nc[nH]c23)CCCC1	CHRM1 antagonist 28
CN(CCc1ccccc1)C(=O)c1cc(COc2ccc(F)cc2Cl)on1	none
C[C@@H](c1ccccc1)N1C[C@@H](COCc2ccccc2)Oc2cc(N3CCC[C@H]3CO)ccc2S1(=O)=O	none (no result: M1 PAM, CHRM1 agonist, CHRM1 antagonist)
Cc1nc2ccccc2cc1OCc1ccccc1	CHRM1 antagonist 17.5
O=c1c2ccc(F)cc2sn1-c1ccccc1	CHRM1 agonist 16.4
O=C(CCc1nc2ccccc2c(=O)[nH]1)Nc1ccc(Cl)c(Cl)c1	none
CC1Sc2ccc(S(=O)(=O)N3CCC(C(=O)NCCc4ccccc4)CC3)cc2NC1=O (configuration not stated)	none
Cc1cc(C)cc(N2C(=O)C3CCCN3C2=S)c1 (configuration not stated)	M1 ag parental 17
COc1ccc(C2CC(=O)c3cnc(NC(=O)c4ccccc4)nc3C2)c(OC)c1 (configuration not stated)	CHO-K1 Ca antag 23.7
CCOC(=O)N1CCC(NCCNC(=O)c2ccc(F)cc2)CC1	CHRM1 agonist 63, CHRM1 antagonist 68
O=S(=O)(Nc1nc(-c2sccc2Cl)cs1)c1cc(Cl)ccc1Cl	CHO-K1 Ca antag 26
O=C(COc1ccc(S(=O)(=O)N2CCOCC2)cc1)NCc1ccccc1	CHRM1 antagonist 29
COc1ccc(Nc2nc(Cl)c(C=O)s2)cc1	CHRM1 antagonist 37
COc1cc(Cl)ccc1OC1(C)CCN(Cc2cccc(OC)c2OC)C1 (configuration not stated)	none
CN(C)C/C=C/C(O)(c1ccccc1)c1ccccc1	CHRM1 antagonist 97
COc1cccc(N/C=C/C(=O)c2ccc(OC)c(OC)c2)c1	none
COc1ccc(C(C)(C)C)cc1NS(=O)(=O)c1cccc2cccnc12	M1 PAM 32
CNC(=O)CCN(Cc1ccco1)S(=O)(=O)c1ccc(OC)c(OC)c1	none
Cn1c(=O)c2[nH]c(-c3ccc(S(=O)(=O)O)cc3)nc2n(C)c1=O	CHRM1 agonist 29
O=c1c2cc(F)ccc2sn1-c1ccccc1Cl	none
COc1ccc(NC(=O)NC23CC4(C)CC(C)(CC(C)(C4)C2)C3)cc1	none
CCOC(=O)C1CCN(C(=O)/C(=C/c2ccccc2)NC(=O)c2ccccc2)CC1	M1 ag parental 16
CCC(=O)Nc1nnc(Cc2ccccc2)s1	none
O=C(C(=Cc1ccccc1)CN1CCCCC1)c1ccccc1	CHRM1 antagonist 39
Cc1ccc(-c2nn3cnnc3c3ccccc23)cc1C	CHO-K1 Ca antag 24
CC1CCN(S(=O)(=O)c2ccc(Oc3ccc([N+](=O)[O-])cc3)cc2)CC1	CHRM1 antagonist 30
CC(C)=CCC(C)(C)/C=N/NC(N)=O	none
O=C(c1cccc(Cl)c1)N1CCN(Cc2ccncc2)CC1	CHO-K1 Ca antag 25
O=C(NCc1ccc2c(c1)OCO2)C1CCCN(S(=O)(=O)c2cccnc2)C1 (configuration not stated)	CHO-K1 Ca antag 48
Cc1sc2ncnc(N3CCCCC3)c2c1C	none
COc1cccc(/C=N/Nc2ncnc3scc(-c4ccccc4)c23)c1O	CHRM1 antagonist 34
CCOC(=O)/C(C#N)=C/c1c(N2CCN(CC)CC2)nc2c(C)cccn2c1=O	none

From PubChem
